This passage reports z-score, Potency and activity, negative = inhibition results from PubChem BioAssay (NCATS).

Results filed as inconclusive are left out. The source made the active and inactive calls. Calls follow the shape of the dose curve; as a rule, active = well fitted inhibition curve with a large enough effect; inconclusive = small, poorly fitted or top-dose-only effect; inactive = flat fitted curve, though single readings scatter.

A short description of assay [1]: qHTS for identification of novel therapeutic agents for treatment of microphthalmiaassociated transcription factor (MiT) renal cell carcinoma (RCC) (AID 1963991). The settings on record: CellTiter-Glo, 48 h, stronger effect = lower value. In short, it runs like this: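 Curves over 11 concentrations were fitted to CellTiter-Glo luminescence, scaled between empty wells (0%) and DMSO (100%) viability. Cells were UOK109, UOK124 and UOK145 TFE3-fusion RCC lines at 500/well, exposed 48 hours at 37 C.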
(Quantitative high-throughput screening tests each substance at several concentrations.)

Another assay relates to 7G8. The assay can be described thus: qHTS profiling for inhibitors of Plasmodium falciparum proliferation (AID 504749). Also: nearly all actives have a fitted effect of over 60% in size. Also: potency is read from the fitted curve at half-maximal effect.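 As to activity, negative = inhibition: 0% = DMSO vehicle and full inhibition = artemisinin control.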 The settings on record: P. falciparum in erythrocytes, SYBR Green DNA, 72 h; series mostly up to 28.7 µM. In short, it runs like this: (§1)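 Each compound contacts P. falciparum-infected red blood cells for 72 h at 37 C; lysis buffer (Tris, EDTA, saponin, Triton X, SYBR Green I) is added and fluorescence measured next morning; values normalized to controls.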

The subject of a further assay is AA1029. The assay is described as above. To be noted: P. falciparum in erythrocytes, SYBR Green DNA, 72 h; series mostly up to 28.7 µM. The procedure, abridged:
as §1

In a further assay the test system is AS120. Described as above. To be noted: P. falciparum in erythrocytes, SYBR Green DNA, 72 h; series mostly up to 28.7 µM. In short, it runs like this: as §1
For another assay, the system named is ATS95. The description is as above. The settings on record: P. falciparum in erythrocytes, SYBR Green DNA, 72 h; series mostly up to 28.7 µM. The procedure, abridged:
as §1

A further assay concerns CP191. Described as above. To be noted: P. falciparum in erythrocytes, SYBR Green DNA, 72 h; series mostly up to 28.7 µM. In short, it runs like this: as §1
The next assay has as its system CP201. The description is as above. To be noted: P. falciparum in erythrocytes, SYBR Green DNA, 72 h; series mostly up to 28.7 µM. In short, it runs like this: as §1
The subject of a further assay is CP211. The description is as above. To be noted: P. falciparum in erythrocytes, SYBR Green DNA, 72 h; series mostly up to 28.7 µM. In short, it runs like this:
as §1

A further assay concerns CP237. Described as above. The settings on record: P. falciparum in erythrocytes, SYBR Green DNA, 72 h; series mostly up to 28.7 µM. The procedure, abridged:
as §1

Experiment in assay [2]: as above
The settings on record: P. falciparum in erythrocytes, SYBR Green DNA, 72 h. In short, it runs like this:
as §1

In a further assay the test system is 3D7. The assay is described as above. The settings on record: P. falciparum in erythrocytes, SYBR Green DNA, 72 h; series mostly up to 28.7 µM. The procedure, abridged:
as §1

For a further assay, the system named is ATS189. The description is as above. To be noted: P. falciparum in erythrocytes, SYBR Green DNA, 72 h; series mostly up to 28.7 µM. The procedure, abridged: as §1
The subject of another assay is C2A. Described as above. To be noted: P. falciparum in erythrocytes, SYBR Green DNA, 72 h; series mostly up to 28.7 µM. The procedure, abridged: as §1
Another assay has as its system CP185. Described as above. The settings on record: P. falciparum in erythrocytes, SYBR Green DNA, 72 h; series mostly up to 28.7 µM. The procedure, abridged: as §1
Another assay relates to CP192. Described as above. To be noted: P. falciparum in erythrocytes, SYBR Green DNA, 72 h; series mostly up to 28.7 µM. The procedure, abridged: as §1
The subject of a further assay is CP194. The assay is described as above. To be noted: P. falciparum in erythrocytes, SYBR Green DNA, 72 h; series mostly up to 28.7 µM. In short, it runs like this:
as §1

The subject of a further assay is CP203. Described as above. The settings on record: P. falciparum in erythrocytes, SYBR Green DNA, 72 h; series mostly up to 28.7 µM. The procedure, abridged: as §1
The subject of the next assay is CP215. Described as above. To be noted: P. falciparum in erythrocytes, SYBR Green DNA, 72 h; series mostly up to 28.7 µM. In short, it runs like this: as §1
A further assay concerns CP217. The description is as above. To be noted: P. falciparum in erythrocytes, SYBR Green DNA, 72 h; series mostly up to 28.7 µM. The procedure, abridged:
as §1

The mark [3] stands for this setting: TFE3-RCC UOK109 viability, measured here: UOK109 Z-AUC.
Where [4] appears, read: TFE3-RCC viability, measured here: UOK124 Z-AUC.
Setting [5] is: TFE3-RCC viability, measured here: UOK145 Z-AUC.

Take `O=C(O)CCn1c2c(c3ccccc31)C[C@H](NS(=O)(=O)c1ccc(F)cc1)CC2`: the z-score is 0.68 in [1] (setting [3]), 0.798 in [1] (setting [4]) and 0.766 in [1] (setting [5]).

For `CNCC[C@H](Oc1cccc2ccccc12)c1cccs1`, the Potency is 2.24 µM (active) with 7G8; 7.08 µM (active) in the assay with AA1029; 11.2 µM (active) in the assay with AS120; 7.94 µM (active) in the assay with ATS95; 11.2 µM (active) with CP191; 10 µM (active) in the assay with CP237. Besides, the Potency result with CP201 and in the assay with CP211 was “inactive” in each case.

Regarding `CCn1cc(C(=O)O)c(=O)c2cc(F)c(N3CCNCC3)nc21`, the z-score in assay [1] (setting [3]) was 0.63; in assay [1] (setting [4]), -0.25; in [1] (setting [5]), 0.63. In addition, the activity, negative = inhibition in assay [2] (at 12.8 µM (top of the series), parasite line A) is -33.7% (inactive); in assay [2] (at 12.8 µM (top of the series), parasite line B) it was -38.9% (inactive). In addition, the Potency entry in the assay with 3D7, with ATS189, in the assay with ATS95, in the assay on C2A, in the assay on CP185 and with CP191 was “inactive” throughout. The Potency entry in the assay with CP192, in the assay with CP194, in the assay with CP201, in the assay on CP203, in the assay on CP211 and in the assay with CP215 was “inactive” each time. Also, the Potency result in the assay with CP217 is “inactive”.

For `CN1CCCC(n2nc(Cc3ccc(Cl)cc3)c3ccccc3c2=O)CC1` (configuration not stated), the activity, negative = inhibition is -9.96% (inactive) in [2] (at 28.7 µM (top of the series), parasite line A) and -11.1% (inactive) in [2] (at 28.7 µM (top of the series), parasite line B). Also, the Potency result with 3D7, with CP185, with CP192, in the assay on CP194 and with CP211 was “inactive” in each case. For the same molecule, the Potency in the assay with 7G8 is 12.6 µM (active).
